Source: PubChem BioAssay AID651610 (Broad Institute, 2012)
The campaign covered roughly 360,000 compounds. About 3,900 (1.1%) were called active. The full list was thinned out, with actives kept by preference. A number with no mark means an inactive call.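 Rule for the calls: active = mean replicate inhibition score of at least 50 and every replicate individually at or above 50; inconclusive = only one of the two criteria met; inactive = mean below 50 and not all replicates reaching 50.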

Assay: blockers of JRFL envelope-mediated fusion – HeLa-JRFL effector, CEM21 target cells, luciferase, primary screen (AID 651610);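 note: 0% = plate neutral controls and 100% = maraviroc near 300 nM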
Conditions: HeLa-JRFL Env/CEM21 cell fusion, stronger effect = higher value; at 16.7 µM unless noted
Molecule `COC(=O)c1ccccc1NC(=O)CSc1n[nH]c(-c2ccncc2)n1` has an inhibition of 9.97% [at 12.3 µM]. For `O=C(c1ccccc1)N1CCN(c2cc(-c3ccccc3)nc3cc(-c4cccc(Cl)c4)nn23)CC1`, the inhibition was 57.4% [at 12.3 µM] (active). Work on `COc1ccccc1CNC(=O)C1CCN(S(C)(=O)=O)CC1` yielded an inhibition of -69% [at 12.3 µM]. For `COc1cccc(S(=O)(=O)Nc2ccc3c(c2)[C@@H]2C[C@@H](CC(=O)NC4CCCCC4)O[C@H](CO)[C@@H]2O3)c1`, the inhibition was -5.43%. `COc1ccc(S(=O)(=O)N(C)C[C@@H]2Oc3ccc(NC(=O)Nc4c(C)noc4C)cc3C(=O)N([C@H](C)CO)C[C@@H]2C)cc1` showed an inhibition of -131% [at 12.3 µM]. `CCCNC(=O)N1C[C@@H](O)COC[C@@H]2O[C@H](CC(=O)N3CCN(C)CC3)CC[C@H]21` gave an inhibition of -4.93%. Work on `O=C(COc1ccccc1[N+](=O)[O-])N/N=C/c1ccc[nH]1` yielded an inhibition of -18.2% [at 12.3 µM]. `Cc1cccc(Nc2nc(NCCO)nc(N3CCCC3)n2)c1` showed an inhibition of -14.8% [at 12.3 µM]. In the case of `O=C(C[C@@H]1C[C@@H]2c3cc(NC(=O)C4CCC4)ccc3O[C@@H]2[C@@H](CO)O1)NCCN1CCCCC1`, the inhibition is reported as -4.86%. In the case of `C[C@@H]1CN([C@@H](C)CO)C(=O)c2cc(-c3ccccc3F)cnc2O[C@H]1CN(C)C(=O)C1CC1`, the inhibition is reported as 15%. `C[C@@H]1CN([C@@H](C)CO)C(=O)c2cccc(NC(=O)C3CCOCC3)c2O[C@H]1CN(C)C(=O)NC1CCCCC1` showed an inhibition of 10.1%. Work on `O=C(Nc1cc(Cl)cc(Cl)c1)N[C@H]1CC[C@@H](CCNS(=O)(=O)c2cccc(F)c2)O[C@H]1CO` yielded an inhibition of 0.313%. `Cc1ccc(NS(=O)(=O)c2ccc(C(C)(C)C)cc2)cn1` showed an inhibition of 3.22% [at 12.3 µM]. For `C[C@H](CO)N1C[C@H](C)[C@H](CN(C)Cc2ccc(C(F)(F)F)cc2)OCCCC[C@H](C)Oc2ccc(NS(=O)(=O)c3ccc(Cl)cc3)cc2C1=O`, the inhibition was 18.4%. In the case of `C[C@H]1CN([C@@H](C)CO)C(=O)c2cc(NC(=O)Nc3ccc4c(c3)OCO4)ccc2O[C@H]1CN(C)S(=O)(=O)c1ccc(F)cc1`, the inhibition is reported as 68.9% (active). For `O=C1C=C(c2cc(C(F)(F)F)cc(C(F)(F)F)c2)C[C@@H](c2ccc3c(c2)OCO3)C1`, the inhibition was 14.8% [at 12.3 µM]. `CC1(C)OC(=O)C2=C(CC(CCc3ccccc3)OC2c2ccc(Cl)cc2)O1` (configuration not stated) gave an inhibition of -17.2% [at 12.3 µM]. For `CCCCCCOc1ccc(OC(=O)c2cccnc2)cc1`, the inhibition was 58.2% [at 12.3 µM] (active). With `CC[C@@]12C(=O)N(c3ccccc3)C(=O)N1[C@H](c1ccc(Br)cc1)[C@@H]1C(=O)N(C(C)(C)C)C(=O)[C@@H]12` the inhibition was 59.8% [at 12.3 µM] (active). Molecule `C[C@@H]1CN([C@@H](C)CO)C(=O)c2cc(NS(=O)(=O)c3cn(C)cn3)ccc2O[C@@H](C)CCCCO[C@H]1CN(C)S(=O)(=O)c1cn(C)cn1` has an inhibition of 2.07%. Work on `COCC(=O)N1C[C@@H](C)[C@H](OC)CN(C)C(=O)c2ccc(NC(=O)c3ccc(F)cc3)cc2OC[C@H]1C` yielded an inhibition of 19.1%. Work on `CN(c1ccccc1)S(=O)(=O)c1ccc(C(=O)NCCc2ccccc2)cc1` yielded an inhibition of -11.1% [at 12.3 µM]. Molecule `COc1ccc(CCNc2ncnc3nc[nH]c23)cc1OC` has an inhibition of 18% [at 12.3 µM]. With `O=C(NC(Nc1nc2ccc([N+](=O)[O-])cc2s1)(C(F)(F)F)C(F)(F)F)c1ccccc1` the inhibition was 81.1% [at 12.3 µM] (active). With `COc1ccc2c3c([nH]c2c1)[C@H](CO)N(C(=O)c1ccccc1)CC31CN(C(=O)Nc2cccc(F)c2)C1` the inhibition was 12.9%. With `NC(=O)c1sc2nc3c(c(-c4ccccc4)c2c1N)CCC3` the inhibition was 103% [at 12.3 µM] (active). For `COCCCNC(=O)C[C@H]1C[C@@]2(C(=O)OC)C(=C[C@H](C(C)(C)C)O[C@@H]2C)N(Cc2ccc3c(c2)OCO3)C1=O`, the inhibition was -14% [at 12.3 µM]. With `Cc1ccc(S(=O)(=O)N(C)CC(=O)N2CCc3ccccc32)cc1` the inhibition was -5.79% [at 12.3 µM]. In the case of `COc1cccc2c1C(=O)c1c(O)c3c(c(O)c1C2=O)CC(O)(C(C)=NNC(=O)c1ccc(Cl)c(Cl)c1)CC3OC1CC(N)C(O)C(C)O1` (configuration not stated), the inhibition is reported as 86% [at 12.3 µM] (active). In the case of `C[C@@H]1CN([C@H](C)CO)C(=O)c2cccc(NS(=O)(=O)c3ccc(Cl)cc3)c2O[C@@H]1CN(C)Cc1ccc(Cl)c(Cl)c1`, the inhibition is reported as 74.9% (active). Work on `O=C(C[C@H]1C[C@H]2c3cc(NC(=O)c4ccc5c(c4)OCO5)ccc3O[C@H]2[C@@H](CO)O1)NCc1cccc(F)c1` yielded an inhibition of -9.68%. Molecule `Cc1noc(C)c1NC(=O)N[C@H]1CC[C@H](CC(=O)N2CCCCC2)O[C@@H]1CO` has an inhibition of 4.43%. `O=C(COC(=O)c1ccc(Cl)nc1)NCc1cccs1` gave an inhibition of 13.8% [at 12.3 µM]. With `O=C(O)c1cc([N+](=O)[O-])c(Nc2cccc3ccccc23)c([N+](=O)[O-])c1` the inhibition was 1.53% [at 12.3 µM]. For `CCOC(=O)C1=C(CN2CCc3ccccc32)NC(=O)NC1c1ccc(Cl)cc1` (configuration not stated), the inhibition was 58% [at 12.3 µM] (active). `COc1ccc(NCCc2ccccn2)cc1` showed an inhibition of -6.27% [at 12.3 µM]. Work on `COc1ccccc1NC(=O)N[C@H]1CC[C@@H](CCn2cc(C3(O)CCCC3)nn2)O[C@@H]1CO` yielded an inhibition of -2.19%. Molecule `CS(=O)(=O)Nc1ccc2c(c1)[C@@H]1C[C@H](CC(=O)NCc3cc(F)ccc3F)O[C@@H](CO)[C@@H]1O2` has an inhibition of 18.1%. Work on `C[C@@H](CN1C2=NC[C@@H](Cc3ccccc3)N2C[C@H]1Cc1ccc(O)cc1)NC(=O)CCC1CCCCC1` yielded an inhibition of -12.9% [at 12.3 µM]. In the case of `CCOC(=O)[C@@H]1[C@H]2COc3ccc(Br)cc3[C@H]2N2C(=O)N(c3ccc(C)cc3)C(=O)[C@@]12C`, the inhibition is reported as -52.6% [at 12.3 µM]. In the case of `O=C1C=C(c2ccnc3cc(Cl)ccc23)C[C@@H](c2ccc3c(c2)OCO3)C1`, the inhibition is reported as 65.8% [at 12.3 µM] (active). `O=C(Nc1ccc(C(F)(F)F)cc1)N[C@@H]1CC[C@@H](CCNC(=O)c2ccccc2F)O[C@H]1CO` gave an inhibition of -1.09%. For `CCn1c(=S)[nH]c2sc3c(c2c1=O)CCCCC3`, the inhibition was -33.7% [at 12.3 µM]. `CCCCn1nnnc1C(c1ccccc1)N1CCN(c2ccccc2OC)CC1` (configuration not stated) gave an inhibition of 6.77% [at 12.3 µM]. For `Cc1ccc(C(c2nnnn2CS(=O)(=O)c2ccc(C)cc2)N2CCC(C)CC2)cc1` (configuration not stated), the inhibition was 53.3% [at 12.3 µM]. Molecule `CC(C)NC(=O)N[C@@H]1CC[C@H](CC(=O)NCCN2CCCC2)O[C@@H]1CO` has an inhibition of 20.3%. Molecule `CCOc1cc(/C=N/NC(=O)OC)ccc1OCCSc1ccc(Cl)cc1` has an inhibition of 4.12% [at 12.3 µM]. Molecule `CO[C@@H]1CC[C@@H]2CCOc3ccc(C#N)cc3C(=O)N(C)[C@H](C)C(=O)N(C)C[C@@H]1O2` has an inhibition of 14.7%. `Cc1cccc(CS(=O)(=O)c2ncc(Cl)c(C(=O)Nc3ccc(F)cc3)n2)c1` showed an inhibition of -12.3% [at 12.3 µM]. Work on `CCOC(=O)C1=C(c2ccccc2)NC(=O)NC1c1cc(OCC)c(O)c([N+](=O)[O-])c1` (configuration not stated) yielded an inhibition of -15.8% [at 12.3 µM]. `O=C(N[C@H]1CC[C@@H](CCNC(=O)C2CCC2)O[C@@H]1CO)c1ccncc1` showed an inhibition of 7.35%. With `C[C@@H]1CCCCO[C@@H](CN(C)Cc2ccncc2)[C@H](C)CN([C@H](C)CO)C(=O)c2cc(NC(=O)CCC(F)(F)F)ccc2O1` the inhibition was -12.7%. In the case of `CCOC(=O)c1c(NC(=O)C2(C)Cc3ccccc3C(=O)O2)sc2c1CCCC2` (configuration not stated), the inhibition is reported as 14.6% [at 12.3 µM]. Work on `CCc1ccc(CN(C)Cc2nc(Cc3ccccc3)no2)nc1` yielded an inhibition of 9.8% [at 12.3 µM]. For `COc1ccc(CNC(=O)c2ccc(-c3cccnc3)c3ccoc23)cc1OC`, the inhibition was 55.1% [at 12.3 µM] (active). Molecule `C[C@@H]1CN([C@H](C)CO)C(=O)c2cccc(NS(C)(=O)=O)c2O[C@@H]1CN(C)C(=O)Nc1cccc2ccccc12` has an inhibition of -1.18%. With `Cc1cc(C(C)(C)C)oc1C(=O)N(CC(=O)NC1CCCC1)Cc1ccc(Cl)cc1` the inhibition was 73.7% [at 12.3 µM] (active). With `N#Cc1ccc(C(c2nnnn2CCc2ccccc2)N2CCCCCC2)cc1` (configuration not stated) the inhibition was 90.5% [at 12.3 µM] (active). For `CCc1ccc(-c2nc(SCC(=O)NC3CCCC3)n[nH]2)cc1`, the inhibition was 56.7% [at 12.3 µM] (active). For `CSc1nnc(NC(=O)c2nc(S(=O)(=O)Cc3ccc(C)cc3)ncc2Cl)s1`, the inhibition was 73.8% [at 12.3 µM] (active). Work on `COc1ccc(NC(=O)N(C)C[C@H]2Oc3ccc(NC(=O)NC(C)C)cc3CC(=O)N([C@H](C)CO)C[C@H]2C)cc1` yielded an inhibition of 2.47%. For `O=C(NCc1ccc2c(c1)OCO2)C12CC3CC(CC(C3)C1)C2`, the inhibition was 8.77% [at 12.3 µM]. For `Cc1ccccc1C1CC(c2cccs2)=NN1S(C)(=O)=O` (configuration not stated), the inhibition was -91.6% [at 12.3 µM]. In the case of `C[C@H](CO)N1C[C@H](C)[C@@H](CN(C)Cc2ccc(C(=O)Nc3ccccc3N)cc2)Oc2c(NC(=O)c3ccc(-c4nccs4)cc3)cccc2C1=O`, the inhibition is reported as -33.5%. Molecule `CC(C)NC(=O)N(C)C[C@H]1Oc2ccc(NS(=O)(=O)c3cn(C)cn3)cc2CC(=O)N([C@@H](C)CO)C[C@H]1C` has an inhibition of -7.65%. `Cn1c(SCc2ccc(F)cc2)nnc1-c1ccncc1` gave an inhibition of 8.23% [at 12.3 µM]. Work on `O=C(C[C@H]1C[C@@H]2c3cc(NS(=O)(=O)c4ccc(F)cc4)ccc3O[C@@H]2[C@@H](CO)O1)NCc1cccc(F)c1` yielded an inhibition of 10.7%. In the case of `COc1ccc(C(O)c2nc(-c3ccc4c(c3)OCO4)cs2)cc1` (configuration not stated), the inhibition is reported as -6.46% [at 12.3 µM]. For `CC(=O)c1ccc(S(=O)(=O)N2CCN(c3nc4c(C)c(C)ccc4cc3C#N)CC2)cc1`, the inhibition was 82.5% [at 12.3 µM] (active). In the case of `COc1ccc(CN(C)C[C@@H]2OCCCC[C@@H](C)Oc3ccc(NC(=O)Nc4ccc(C(F)(F)F)cc4)cc3C(=O)N([C@H](C)CO)C[C@H]2C)cc1`, the inhibition is reported as 40.3%. In the case of `C[C@@H]1CCCCO[C@H](CN(C)S(=O)(=O)c2cn(C)cn2)[C@H](C)CN([C@@H](C)CO)C(=O)c2cc(NC(=O)Nc3ccc(C(F)(F)F)cc3)ccc2O1`, the inhibition is reported as -4.59%. With `C[C@@H]1CN([C@@H](C)CO)C(=O)Cc2cc(NC(=O)Nc3ccccc3)ccc2O[C@@H]1CN(C)S(=O)(=O)c1ccc(F)cc1` the inhibition was 56.4% (active).
